In all, about 96,000 compounds went through this assay and about 20,000 (21%) were called active. Not all results are given here. Unmarked numbers belong to inactive results.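 Rule for the calls: active = CYP2C19 inhibition above a set limit at 5 µM in the primary screen (cut at about 50% in these data); inactive = the rest.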

For this test, the target named is Cytochrome P450 2C19 (Homo sapiens) (UniProt P33261). Put plainly: blockers of cytochrome P450 2C19 activity – biochemical, luminescence, ADME assay, primary screen (AID 778).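 Note: plate controls were negative control wells for no effect and 2.5 mM tranylcypromine positive control for full effect.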 The note with it: CYP2C19 Supersomes, luciferin-H EGE luminescence, 30 min; at 5 µM; stronger effect = higher value.
Chain of Cytochrome P450 2C19 (Homo sapiens) (P33261 whole entry, looked up): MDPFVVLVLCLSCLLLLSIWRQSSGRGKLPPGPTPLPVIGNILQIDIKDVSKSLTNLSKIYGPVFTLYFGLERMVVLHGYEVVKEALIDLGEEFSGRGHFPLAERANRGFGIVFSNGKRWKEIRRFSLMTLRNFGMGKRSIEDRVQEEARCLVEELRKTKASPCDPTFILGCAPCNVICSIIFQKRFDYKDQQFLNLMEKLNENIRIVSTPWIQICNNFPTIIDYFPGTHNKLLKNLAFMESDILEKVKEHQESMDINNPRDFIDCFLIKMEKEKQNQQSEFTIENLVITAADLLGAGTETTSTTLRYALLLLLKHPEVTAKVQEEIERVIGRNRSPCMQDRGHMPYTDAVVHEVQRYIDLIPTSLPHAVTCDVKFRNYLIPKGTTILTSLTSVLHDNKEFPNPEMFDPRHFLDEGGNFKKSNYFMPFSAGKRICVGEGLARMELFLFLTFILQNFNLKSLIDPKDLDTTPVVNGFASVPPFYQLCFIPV
As for `CC(=O)c1ccc(Oc2cc(C)nc(-n3nc(C)cc3C)n2)cc1`, the inhibition was -5.5%.
As for `O=C(NC1(C(F)(F)F)NC(=O)N(Cc2cccnc2)C1=O)c1ccccc1Cl` (centres undefined), the inhibition was 39.8%.
As to `CCN(CC)C(=O)CSc1nnc(-c2cccc(OC)c2)o1`, the inhibition is 26.3%.
Regarding `CCCOn1c(-n2nc(C)cc2C)nc2ccccc2c1=O`, the inhibition is 47.2%.
With `Cc1ccc(SCC2=NNC(=O)C2)cc1`, the inhibition is 7.6%.
The same measure for `COc1ccc(Cl)cc1NC(=O)CN(C)C(=O)CNC(=O)C12CC3CC(CC(C3)C1)C2`: 67.9% (active).
Regarding `Cn1cccc1Cc1nnc(SCC(=O)NCCc2ccccc2)n1-c1ccc(F)cc1`, the inhibition is 59.6% (active).
Then `COCCn1c(=O)[nH]c2cc(C(=O)NCc3cccnc3)ccc2c1=O`, with 3.1%.
As for `C/C=C/C(=O)OCC(=O)Nc1ccc(F)cc1Cl`, the inhibition was 16.4%.
The same measure for `O=C1/C(=C\Nc2ccccc2)CCN1c1ncccn1`: 7.1%.
The same measure for `CCOC(=O)N1CCC(NC(=O)C(C)n2c3ccccc3c3cnn(C)c(=O)c32)CC1` (centres undefined): 5.1%; for `CC12CN(Cc3ccccc3)CC(C)(CN(Cc3ccccc3)C1)C2=NO`: 15.1%; for `O=C(Cc1ncc(C(F)(F)F)cc1Cl)Nc1cccc(Br)c1`: 55.7% (active).
For the molecule `CCOC(=O)c1sc(N(Cc2ccccc2)C(=O)CN2C(=O)CN(C)C2=O)nc1C`, the inhibition is 14.5%.
Then `C=CCNC(=O)C1CC=CCC1C(=O)O` (centres undefined), with -11.3%.
`CN1C2CCC1/C(=C\c1ccccc1Cl)C(=O)/C2=C\c1ccccc1Cl`: the inhibition was -12.1%.
The same measure for `COc1ccc(-c2noc(-c3ccc(C)cc3)n2)cc1`: 6.2%; for `C=CCn1c(C(C)NC(=O)CC)nc2ccccc21` (centres undefined): -3.9%.
With `COc1ccc(Cl)cc1S(=O)(=O)N1CCN(CC(=O)C(C)(C)C)CC1`, the inhibition is 85.9% (active).
Take `CC(C)CCn1c(CN(C)Cc2ccccc2)nc2c1c(=O)n(C)c(=O)n2C`: the inhibition is 42.8%.
With `COc1ccc(S(=O)(=O)N(C)CC(=O)Nc2ccc3c(c2)OCCO3)cc1OC`, the inhibition is 21.9%.
Turning to `CCOCCCNS(=O)(=O)Cc1ccccc1`, the inhibition is 42.5%.
With `COc1ccc(CN2CCn3ncc(C(=O)Nc4ccc(Cl)cc4Cl)c3C2=O)cc1`, the inhibition is -8.8%.
The same measure for `COC(=O)c1ccc(OC(=O)c2nn(C)cc2Cl)c(OC)c1`: 67.9% (active); for `Cc1cc(N2C(=O)C(=O)/C(=C(/O)c3ccc(Cl)cc3)C2c2cccc(Br)c2)no1` (centres undefined): -6.1%; for `COc1ccc(-n2c(SCC(=O)Nc3ccc4c(c3)OCO4)nnc2C(C)N2CCCCC2)cc1` (centres undefined): 16.9%.
Then `CC(O)CN(Cc1ccc(Cl)cc1)CC(C)O` (centres undefined), with -2.3%; and `CCOC(=O)c1cnc(-c2ccccc2)nc1Oc1ccc(C)cc1`, with 35.2%; and `NC(=O)N1CCCC1C(=O)Nc1ccc(Cl)c(Cl)c1` (centres undefined), with 54.3% (active).
Then `O=C(CN1CCCCCC1)Nc1ccc(Br)cc1Br`, with 42.6%; and `Nn1c(SCC(=O)NC2CCCC2)nnc1-c1ccccc1F`, with 21.3%; and `O=C(O)c1cccc2c1C(=O)N(C1CCCCC1)C2`, with -19.3%.
As for `O=c1cc(CSc2ccc(Cl)cc2)nc(N2CCOCC2)[nH]1`, the inhibition was 38.8%.
`CCOc1cc(/C=C2/N=C(c3ccc(C(C)(C)C)cc3)OC2=O)cc(Cl)c1OS(C)(=O)=O`: the inhibition was 14.4%.
For `O=C(C1CCN(S(=O)(=O)Cc2ccccc2)CC1)N1CCCc2ccccc21`, the inhibition is 61.9% (active).
Consider `CCn1cc(C(=O)N/N=C(/C)c2ccc(F)cc2)c(=O)c2cc(F)c(N3CCCC3)cc21`, for which the inhibition was 39.5%.
For the molecule `CSc1ccccc1-c1nnc(-c2ccc(Cl)cc2)o1`, the inhibition is -15.2%.
Then `Cc1cccc(C)c1NC(=O)CCCSc1nnc(-c2ccco2)n1-c1ccccc1`, with 23.1%; and `Clc1ccc(COn2c(-c3ccc(Cl)cc3Cl)nc3ncccc32)cc1`, with 96.6% (active); and `C=C(C)CSc1nnc(-c2ccc(C)cc2)n1N`, with 17%.
The same measure for `CCN(Cc1ccncc1)C(=O)c1cccc(S(=O)(=O)N2CCOCC2)c1`: 97% (active); for `CC(C)Oc1ccc(C(=O)Nc2cc(=O)n(C)c(=O)n2C)cc1`: 12.2%; for `NS(=O)(=O)c1ccc(CCNC(=O)Nc2ccc(Cl)cc2)cc1`: 24.5%.
For `c1cnc(NC2C3CC4CC(C3)CC2C4)nc1` (centres undefined), the inhibition is 26%.
As for `CCC(C)Sc1nc2c(c(=O)[nH]c(=O)n2C)n1CC(O)COc1cccc2ccccc12` (centres undefined), the inhibition is 14.5%.
`CC(Oc1ccc(Cl)cc1Cl)C(=O)/C=C/N(C)C` (centres undefined): the inhibition was 60.1% (active).
On to `O=C(Nc1nc(-c2ccncc2)cs1)C1COc2ccccc2O1` (centres undefined), for which the inhibition is 96.4% (active).
Then `COc1ccc(CCn2c(-c3ccco3)nc3nc4ccccc4nc32)cc1OC`, with 16.7%; and `CCc1nc(C)cn1S(=O)(=O)c1cc(OC)c(C)cc1C`, with 45.7%.
Take `O=c1oc2c(Cl)cc(Cl)cc2cc1-c1nnc(Nc2ccccc2F)s1`: the inhibition is -3.7%.
Regarding `Cc1c(C(=O)OCC(=O)N(CCC#N)c2ccccc2)oc2c1ccc1ccccc12`, the inhibition was 18.2%.
As to `COc1cc(-c2nn3c(-c4cccc(C)c4)nnc3s2)cc(OC)c1OC`, the inhibition was 79.2% (active).
Turning to `O=C(NCCCNCc1ccccc1)c1ccc(/C=N/O)nc1`, the inhibition was -13.4%.
In the case of `Cc1sc2c(c1C)c(=O)n(-c1ccccc1)c1nncn21`, the inhibition was -7.8%.
The same measure for `COCCCNC(=O)COc1cc(C)c(Cl)c(C)c1`: 86.2% (active); for `CCc1ccc(C(=O)CSc2nnc(C)c(=O)[nH]2)cc1`: 19.3%; for `Cn1c(/C(C#N)=C2/CCCCCN2)nc2ccccc21`: 47.6%.
The same measure for `CC(=O)Nc1ccc(S(=O)(=O)Nc2cccc(NC(=O)C(C)(C)C)c2)cc1`: 32.2%; for `CCCn1c(SCC(=O)Nc2c(C)cccc2C)nnc1C(C)C`: 24.4%; for `CCN1C(=O)c2cccc3c(N)ccc1c23`: 23.7%.
Regarding `COc1ccc(CNC(=O)c2c(C)cc(=O)oc2C)cc1OC`, the inhibition was 5.4%.
With `CCOc1ccccc1C1C(C(=O)OC)=CN(C)C=C1C(=O)OC`, the inhibition was 33.6%.
The same measure for `COCC(=O)Nc1ccc(Br)cc1`: 13%; for `CC(C)=CC(=O)Nc1nnc(-c2ccc(F)cc2)s1`: 4.7%; for `COc1ccc(-c2cc(C(=O)n3cnc4ccccc43)c3ccccc3n2)cc1`: 74.8% (active).
Regarding `O=C(CN1CCN(c2ccccn2)CC1)NC1CCCCC1`, the inhibition is 6.6%.
The same measure for `CN(C(=O)CSc1nc(C2CC2)nc2ccccc12)c1nc(-c2ccccc2)cs1`: 12.3%; for `CCCc1cc(=O)oc2c(C)c(O)c(CN3CCCCC3)cc12`: 44.5%.
On to `Cc1c(C(=O)OC(C)C)sc(NC(=O)c2cccnc2)c1C#N`, for which the inhibition was 1.5%.
`Cc1onc(-c2ccccc2Cl)c1C(=O)OCC(=O)c1ccccc1`: the inhibition was 58.1% (active).
On to `COc1ccc(OC)c2c1sc(=NC(=O)CN1C(=O)CCC1=O)n2C`, for which the inhibition was 11.6%.
Take `O/N=C1\CC2(Cc3nonc31)OCCO2`: the inhibition is -5.4%.
Then `O=C(NCc1ccc2c(c1)OCO2)c1cc2c(s1)CS(=O)(=O)C2`, with 28.8%.
The same measure for `COc1ccc(OC)c(CNC(=O)C2CCCN(c3nc4ccccc4o3)C2)c1` (centres undefined): 17.2%; for `Cc1cc2c(c(=O)n1C)C(C(C)C)C(C#N)=C(N)O2` (centres undefined): 3.4%; for `C=CCn1c(SCc2cc(C(=O)OC)c(C)o2)nnc1-c1ccncc1`: 92.1% (active).
The same measure for `COC(=O)CNC(=O)c1ccc2c(c1)S(=O)(=O)c1ccccc1C2=O`: -4.3%.
As for `CCc1ccc(-c2nnn(Cc3nn[nH]n3)n2)cc1`, the inhibition was 14.2%.
In the case of `COc1ccc(-n2c(SCC(=O)OC(C)C)nnc2-c2ccccn2)cc1`, the inhibition was 12%.
Then `CCCC1C(c2ccccc2)C(C#N)(C#N)C2(C#N)CC1(N)NC2=O` (centres undefined), with 5%; and `CCCCc1nc(NCCN)c(C#N)c2c1CSC(C)(C)C2`, with 25.3%.
Turning to `Cc1ccc(C)c(NS(=O)(=O)c2cc(Br)cnc2N)c1`, the inhibition was 61.5% (active).
Then `Brc1cccc(-c2nnc3n2CCC3)c1`, with -4.8%; and `COC(=O)c1ccc(NC(=O)CSc2nnc(Cc3cccn3C)n2-c2ccc(F)cc2)cc1`, with 22.5%; and `Cc1onc(-c2c(Cl)cccc2Cl)c1C(=O)c1c[nH]c(C(=O)NC2CC2)c1`, with 0.9%.
Then `Nc1c(-c2ccc(F)cc2)cnn1C1CCS(=O)(=O)C1` (centres undefined), with -15.6%; and `COC(=O)c1[nH]c2ccc(Br)cc2c1NC(=O)Oc1ccccc1`, with 7.3%; and `C(=N\n1cnnc1)/c1cccnc1`, with -5.3%.
For `CC(C(=O)O)N1C(=O)c2cccc3cccc1c23` (centres undefined), the inhibition is -13.8%.
Turning to `COc1ccc(S(=O)(=O)N2CCC(C(=O)N3CCOCC3)CC2)cc1OC`, the inhibition was 7.3%.
The same measure for `Cc1ccnc(N2CCCC(C(=O)Nc3cc(F)ccc3C)C2)n1` (centres undefined): 99.2% (active); for `S=c1[nH]nc2c3c4c(sc3ncn12)CCCC4`: -8.5%.
The same measure for `Cc1nn(-c2ccccc2)c2sc(C(=O)N(Cc3ccco3)C(C)C(=O)NC(C)(C)C)cc12` (centres undefined): 33.9%.
As to `C=CCNC(=S)NNc1ncnc2sc3c(c12)CC(C)(C)OC3`, the inhibition is 17.9%.
As for `COc1ccccc1NC(=O)CSc1nnc(Cn2nnc(-c3ccccc3)n2)n1-c1ccccc1`, the inhibition is 27.4%.
On to `Cc1ccc(OCC(=O)N/N=C/c2ccncc2)cc1`, for which the inhibition was 96.3% (active).
For `N#Cc1c(NC(=O)CCCN2C(=O)c3ccccc3C2=O)oc(-c2ccccc2)c1-c1ccccc1`, the inhibition is 24.8%.
The same measure for `O=C(Nc1nnc(CCc2ccccc2)s1)C1CCCO1` (centres undefined): 15.6%.
Turning to `Cc1noc(COc2ccccc2OCC(O)CNC(C)(C)C)n1` (centres undefined), the inhibition is -7.7%.

Source of the values: PubChem BioAssay AID778 (Sanford-Burnham Center for Chemical Genomics, 2007).
